Our source for the Potency values is PubChem BioAssay AID1347075 (National Center for Advancing Translational Sciences (NCATS), 2019).

Out of some 400,000 compounds screened, about 5,500 (1.4%) were called active. Roughly 9% stayed inconclusive and do not appear here. Calls come from the whole dose curve; as a rule, active = well fitted cell-killing curve with a large enough effect; inconclusive = small, poorly fitted or top-dose-only effect, or effect the other way; inactive = flat fitted curve, though single readings scatter. Shown is part of a subset that was picked to be rich in actives. Entries that show only a call come without a potency.
Potency is the fitted concentration of half-maximal effect.

This test is described as follows: qHTS assay for MDR1-selective chemotherapeutics: Primary screen using the parental adenocarcinoma cell KB-3-1. Note: nearly all actives have a fitted effect of over 60% in size. As to conditions: KB-3-1 viability, CellTiter-Glo ATP luminescence, 72 h; series mostly up to 46.1 µM. The essentials:
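Cells are dispensed, compounds pinned in, plates held at 37 °C for 72 h, then CellTiter-Glo is added and luminescence read after 10 minutes. Cell line: parental KB-3-1 in phenol-red-free DMEM, 10% FBS.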
Take `CCN(CC)CCOc1ccc2c(c1)C(=NNC(=O)c1ccccn1)c1cc(OCCN(CC)CC)ccc1-2`: the Potency was 14.6 µM (active). Regarding `CC(OC(=O)/C=C/c1ccccc1)C(=O)NC1CCCCC1C` (stereo not drawn), the Potency entry is “inactive”. In the case of `COc1cccc(CNC(=O)C2CCC(CNS(=O)(=O)c3cccs3)CC2)c1` (stereo not drawn) it was “inactive”; in that of `Cc1cc(C)cc(NC(=O)Cn2c(=O)c3ccccc3n3nncc23)c1`, “inactive”.

For `CC(=O)Nc1ccc(S(=O)(=O)N2CCN(c3ccccc3)CC2)cc1`, the Potency entry is “inactive”. For the compound `Cc1ccc(CNC(=O)COc2ccc3c(c2)CCC3)cc1`, the Potency result is “inactive”.

For `C(=Nc1ccc(/C=C/c2ccnc3ccccc23)cc1)c1cc2c3c(c1)CCCN3CCC2`, the Potency result was “inactive”. In the case of `O=C(Cn1cnc2c(cnn2-c2ccccc2)c1=O)NCc1ccccc1` it was 8.2 µM (active); in that of `NS(=O)(=O)c1ccc(CNC(=O)c2cnccn2)cc1`, “inactive”. With `CCC(=C/c1sc2ccc3ccccc3c2[n+]1C)/C=C1\Sc2ccc3ccccc3c2N1C`, the Potency is 9.2 µM (active). Consider `CC1CN(C(=O)N2CCC(C(=O)NCc3cccs3)CC2)c2ccccc2O1` (stereo not drawn), for which the Potency result was “inactive”. Regarding `CCCc1ccc(OCCNC(=O)c2ccccc2Br)cc1`, the Potency result was “inactive”.

Take `CSc1nnc(NC(=O)c2nc(S(=O)(=O)Cc3ccc(C)cc3)ncc2Cl)s1`: the Potency was 16.4 µM (active). In the case of `Cn1nc(-c2ccccc2)c(-c2nc(-c3ccc(Cl)cc3)no2)c1Cl` it was “inactive”; in that of `CNC(=O)CN1C(=O)c2cccnc2Sc2ccccc21`, “inactive”. With `COc1ccccc1C1=CC(=O)CCC1`, the Potency result was “inactive”.

`NC(=O)C1(N2CCCCC2)CCN(C(=S)Nc2ccc(Cl)cc2)CC1`: the Potency was 11.6 µM (active). Regarding `CC1(C(=O)O)CCN1C(=O)/C=C/c1ccccc1` (stereo not drawn), the Potency result is “inactive”. Next, `COc1cc(C(=O)Nc2ccc(OCc3cc(=O)n4ccc(C)cc4n3)cc2)cc(OC)c1OC`: “inactive”; `Cc1c(/C=N/N2C(=O)C3C4C=CC(C4)C3C2=O)c2ccccc2n1C` (stereo not drawn): “inactive”; `CCCS(=O)(=O)N1CCC(n2c(C(F)(F)F)nc3cccnc32)CC1`: “inactive”.

For the compound `Cc1nn(C(C)C(=O)NCCc2ccccc2)c(=O)c2c1sc1ccccc12` (stereo not drawn), the Potency entry is “inactive”. Next, `CC(C)c1ccc2oc(-c3cc(NC(=O)c4cccs4)ccc3Cl)nc2c1`: “inactive”; `CCOc1ccccc1NC(=O)Cn1nnc(C(=O)NCc2cccs2)c1N`: 0.259 µM (active); `O=C(OCC(=O)N1CCN(C(=O)c2ccco2)CC1)c1cccc(O)c1`: “inactive”. As to `CCCc1cc(-c2nc(-c3ccc(C)cc3)cs2)ccn1`, the Potency was 11.6 µM (active). Take `CC(C)(C)OC(=O)NCCCCCNC(=O)c1nc[nH]c1C(=O)NCc1ccccc1`: the Potency entry is “inactive”. Next, `CCCC(=O)Nc1cc(OCC)c(NC(=O)NC2CCCCC2)cc1OCC`: “inactive”. In the case of `Cc1ccc(CCC(=O)Nc2ncc(Cc3cc(Cl)ccc3Cl)s2)o1` it was 1.16 µM (active); in that of `O=C(Nc1nnc(C2CC(=O)N(c3ccc(Cl)cc3)C2)s1)c1ccco1` (stereo not drawn), “inactive”; in that of `CCOC(=O)c1ccc(N2C(=O)c3n[nH]c(C)c3C2c2ccc(O)c(OC)c2)cc1` (stereo not drawn), “inactive”. For `CCOC(=O)C1CCCN(S(=O)(=O)c2cc(-c3cc(C)no3)ccc2OC)C1` (stereo not drawn), the Potency result is “inactive”. Take `O=C1N(Cc2ccccc2)c2ccc(Cl)cc2C1(O)c1c[nH]c2ccccc12` (stereo not drawn): the Potency entry was “inactive”.

On to `CC1CCCCN1CC(=O)N1CCCc2c1c(=O)oc1ccc(OCc3ccccc3)cc21` (stereo not drawn), for which the Potency result was “inactive”. Next, `NCCCNC(=S)NCCCN(Cc1ccc(Cl)cc1)c1ccc(Br)cn1`: “inactive”; `Cc1cc(NC(=O)CSc2nc3c(cc2C#N)CCCCC3)no1`: 5.8 µM (active); `CC1=Nc2cc(C(=O)N3CCC(C)CC3)ccc2Sc2ccc(Cl)cc21`: “inactive”. For the compound `CCc1ccc(C2CC(=O)c3c([nH]c(C(=O)OCc4ccc(C)cc4)c3C)C2)cc1` (stereo not drawn), the Potency result was “inactive”. In the case of `COc1ccc(C2=Nn3c(nnc3-c3ccccc3OC)SC2)cc1OC1CCCC1`, the Potency was 2.31 µM (active).

Turning to `CCN(Cc1ccccc1)S(=O)(=O)c1ccc2c(c1)CCCN2C(C)=O`, the Potency result is “inactive”.

With `C/C(=N/NC(=O)CCc1ccccc1)c1ccco1`, the Potency result was “inactive”.

As to `CCN(C(=O)COc1ccc(C(=O)c2ccccc2)cc1)c1ccccc1`, the Potency result is “inactive”. In the case of `CC(Sc1nnc2c(n1)C1CCC2(C)C1(C)C)C(=O)Nc1ccccc1` (stereo not drawn), the Potency result is “inactive”. In the case of `O=C(NCCCO)C(=O)Nc1c2c(nn1-c1ccc(F)cc1)CSC2`, the Potency result was “inactive”.

For `COc1cc(-c2c(-c3ccc4c(c3)OCO4)noc2C)ccc1F`, the Potency was 3.26 µM (active). For `O=S(=O)(NCC(c1ccco1)N1CCOCC1)c1cc(F)ccc1F` (stereo not drawn), the Potency result is “inactive”.

With `CC1=NNC(=O)C1CCC(=O)N/N=C\c1ccc(Cl)c(Cl)c1` (stereo not drawn), the Potency entry was “inactive”. For the compound `NC(N)=Nc1nc2ccc(Br)cc2c(=O)[nH]1`, the Potency entry is “inactive”. For `CCS(=O)(=O)N1CCC(n2c(C)nc3cccnc32)CC1`, the Potency result is “inactive”. As for `Cc1cc2c(cc1C)C(c1cccc(OC(C)C)c1)CC(=O)N2` (stereo not drawn), the Potency result is “inactive”. Consider `CC1(C)CC(N2CCN(C(c3ccccc3)c3ccccc3)CC2)=CC(=[N+]2CCCCC2)C1`, for which the Potency is 0.517 µM (active).

As to `COc1cccc(NC(=O)CSc2cc(=O)n(C)c3ccc(Cl)cc23)c1`, the Potency entry was “inactive”. For the compound `COC(=O)c1cc(NC(=O)CCS(=O)(=O)c2cc(Br)cc3c2N(C(=O)C2CC2)CC3)cc(C(=O)OC)c1`, the Potency result is “inactive”. Next, `CCc1ccc2oc(-c3ccc(C)c(NC(=O)/C=C/c4ccco4)c3)nc2c1`: “inactive”; `COc1ccc(CN2CCOC2=O)cc1OC`: “inactive”; `COc1ccc(C(=O)NCC(c2ccc(N(C)C)cc2)N2CCc3ccccc32)c(OC)c1` (stereo not drawn): “inactive”.

In the case of `COc1ccc(OC)c(NC(=O)C2CCCN(S(=O)(=O)c3ccc4c(c3)CCCC(=O)N4)C2)c1` (stereo not drawn), the Potency result was “inactive”.

Take `O=C(NNC(=O)c1ccc(Cl)nc1)c1ccc(Br)cc1`: the Potency entry was “inactive”. On to `S=c1[nH]c(=S)c2n[nH]nc2[nH]1`, for which the Potency result is “inactive”.

As for `CCOC(=O)c1ccccc1NC(=O)CCc1c(C)nc2c(c1C)c(=O)n(C)c(=O)n2C`, the Potency result was “inactive”.

For `CC1CCN(C(=O)c2cccc(S(=O)(=O)N3CCCc4ccccc43)c2)CC1`, the Potency result was “inactive”. Take `Cc1csc(NCC(=O)c2c[nH]c3ccccc23)n1`: the Potency entry was “inactive”. Regarding `COc1ccc(-c2noc(CSc3nc(C)cc(=O)[nH]3)n2)cc1OC`, the Potency result was “inactive”.
